Source: PubChem BioAssay AID1159580 (chemical genetic matrix, 2015)
Where “and” joins values, the source holds several entries; their conditions need not be identical. Identical values can stand only once. About 2,000 (36%) of roughly 5,500 compounds were called active. Inconclusive results (about 18%) are left out. Rule as the data show it: active = normalized growth mostly below about 0.91 (no sharp cut-off); inconclusive = no clear call, values can overlap the other calls; inactive = mostly above about 0.92. This is one part of the list.

Test: chemical genetic growth profiling, strain panel (AID 1159580);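 also: tested at 20 µM; growth read once vehicle control cultures reached saturation at 30 °C; 1 = growth at the plate median or of vehicle wells; lower values mean less growth of the strain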
Conditions: S. cerevisiae deletion strains, growth OD

Measured: normalized growth

Cc1nc2ccccn2c(=O)c1CCN1CCC(C(=O)c2ccc(F)cc2)CC1
inactive: locus YAL013W, strain DEP1, stronger effect = lower value 1.02 and 1.01 | locus YAL021C, strain ccr4, stronger effect = lower value 1 | locus YAL026C, strain drs2, stronger effect = lower value 1 | locus YAL030W, strain snc1, stronger effect = lower value 0.999 | locus YAL040C, strain CLN3, stronger effect = lower value 0.993 | locus YBL061C, strain skt5, stronger effect = lower value 0.983 | locus YBR009C, strain hhf1, stronger effect = lower value 0.987 | locus YBR021W, strain FUR4, stronger effect = lower value 0.981 | locus YBR023C, strain chs3, stronger effect = lower value 0.986 | locus YBR171W, strain sec66, stronger effect = lower value 0.981 | locus YBR229C, strain ROT2, stronger effect = lower value 1.02 | locus YBR231C, strain swc5, stronger effect = lower value 0.984 | locus YBR279W, strain paf1, stronger effect = lower value 0.977 | locus YCL011C, strain gbp2, stronger effect = lower value 0.997 | locus YCL016C, strain dcc1, stronger effect = lower value 0.989 | locus YCL029C, strain bik1, stronger effect = lower value 0.999 | locus YCL061C, strain MRC1 (second series), stronger effect = lower value 1.01 | locus YCL061C, strain MRC1, stronger effect = lower value 1.02 | locus YCL069W, strain vba3, stronger effect = lower value 1 | locus YCR088W, strain abp1, stronger effect = lower value 0.982 | locus YDL005C, strain med2, stronger effect = lower value 0.973 | locus YDL035C, strain GPR1, stronger effect = lower value 1.02 | locus YDL040C, strain nat1, stronger effect = lower value 1 | locus YDL074C, strain BRE1, stronger effect = lower value 1.07 | locus YDL101C, strain DUN1, stronger effect = lower value 1.04 | locus YDL134C, strain PPH21, stronger effect = lower value 1.02 | locus YDL185W, strain tfp1, stronger effect = lower value 0.992 | locus YDL192W, strain arf1, stronger effect = lower value 0.997 | locus YDR001C, strain nth1, stronger effect = lower value 0.986 | locus YDR069C, strain doa4, stronger effect = lower value 0.972 | locus YDR101C, strain arx1, stronger effect = lower value 0.979 | locus YDR137W, strain rgp1, stronger effect = lower value 0.976 | locus YDR150W, strain NUM1, stronger effect = lower value 1.03 and 1 | locus YDR159W, strain sac3, stronger effect = lower value 0.977 | locus YDR162C, strain NBP2, stronger effect = lower value 1.05 | locus YDR195W, strain ref2 0.996 | locus YDR297W, strain sur2, stronger effect = lower value 0.98 | locus YDR318W, strain mcm21, stronger effect = lower value 0.983 | locus YDR334W, strain swr1, stronger effect = lower value 0.982 | locus YDR335W, strain msn5, stronger effect = lower value 0.984 | locus YDR363W, strain ESC2, stronger effect = lower value 1.01 | locus YDR388W, stronger effect = lower value 0.995 | locus YDR392W, strain spt3, stronger effect = lower value 0.988 | locus YDR502C, strain sam2, stronger effect = lower value 1.01 | locus YEL003W, strain gim4, stronger effect = lower value 0.997 | locus YEL037C, strain rad23, stronger effect = lower value 0.984 | locus YEL061C, strain CIN8 (second series), stronger effect = lower value 0.994 | locus YEL061C, strain CIN8, stronger effect = lower value 1.01 | locus YER002W, strain NOP16, stronger effect = lower value 0.983 | locus YER015W, strain faa2, stronger effect = lower value 0.997 | locus YER016W, strain bim1, stronger effect = lower value 0.985 | locus YER110C, stronger effect = lower value 0.991 | locus YER111C, strain swi4, stronger effect = lower value 0.973 | locus YER155C, strain BEM2 (second series), stronger effect = lower value 1 | locus YER155C, strain BEM2, stronger effect = lower value 1.02 | locus YER167W, strain BCK2, stronger effect = lower value 1.01 | locus YFR010W, strain ubp6, stronger effect = lower value 0.989 | locus YGL078C, strain dbp3, stronger effect = lower value 0.999 | locus YGL086W, strain mad1, stronger effect = lower value 0.996 | locus YGL167C, strain pmr1, stronger effect = lower value 0.983 | locus YGL173C, strain kem1, stronger effect = lower value 0.992 | locus YGL227W, strain vid30, stronger effect = lower value 1 | locus YGL240W, strain doc1, stronger effect = lower value 1.01 | locus YGL248W, strain PDE1, stronger effect = lower value 1.02 | locus YGL253W, strain hxk2, stronger effect = lower value 0.996 | locus YGR078C, strain PAC10, stronger effect = lower value 1.04 and 1.02 | locus YGR135W, strain pre9, stronger effect = lower value 1 | locus YGR229C, strain SMI1, stronger effect = lower value 1.04 | locus YGR252W, strain gcn5, stronger effect = lower value 0.945 | locus YHR013C, strain ard1, stronger effect = lower value 0.97 | locus YHR027C, strain rpn1, stronger effect = lower value 0.985 | locus YHR030C, strain SLT2, stronger effect = lower value 1.02 | locus YHR079C, strain IRE1 (second series), stronger effect = lower value 0.985 | locus YHR079C, strain IRE1, stronger effect = lower value 1.05 | locus YHR094C, strain hxt1, stronger effect = lower value 0.998 | locus YHR129C, strain ARP1, stronger effect = lower value 1.02 | locus YHR142W, strain chs7, stronger effect = lower value 0.968 | locus YHR200W, strain rpn10, stronger effect = lower value 0.998 | locus YIL066C, strain RNR3, stronger effect = lower value 1.03 | locus YIL073C, strain SPO22, stronger effect = lower value 0.973 | locus YIL125W, strain kgd1, stronger effect = lower value 1 | locus YIR030C, strain dcg1, stronger effect = lower value 1 | locus YJL092W, strain hpr5, stronger effect = lower value 0.987 | locus YJL095W, strain BCK1 (second series), stronger effect = lower value 0.986 | locus YJL095W, strain BCK1, stronger effect = lower value 1.04 and 1.01 | locus YJL115W, strain asf1, stronger effect = lower value 0.991 | locus YJL129C, strain trk1, stronger effect = lower value 0.987 | locus YJL134W, strain LCB3, stronger effect = lower value 1.02 | locus YJL154C, strain vps35, stronger effect = lower value 0.987 | locus YJL164C, strain tpk1, stronger effect = lower value 0.993 | locus YJL166W, strain qcr8, stronger effect = lower value 0.996 | locus YJL168C, strain set2, stronger effect = lower value 0.99 | locus YJL187C, strain SWE1 (second series), stronger effect = lower value 1.03 | locus YJR043C, strain POL32, stronger effect = lower value 1 | locus YJR066W, strain TOR1, stronger effect = lower value 0.993
